# Measured values: PubChem BioAssay (Tox21)
# Inconclusive results are not listed. Entries that show only a call come without a potency. Unmarked numbers belong to inactive results. Active and inactive are the calls of the source. Calls come from the whole dose curve; as a rule, active = well fitted cell-killing curve with a large enough effect in the repeat runs; inconclusive = weak or mixed curves, or effect the other way; inactive = no such curve, though single readings can be large or run the other way.
# Assay: qHTS assay to identify small molecule agonists of the RXR signaling pathway - cell viability counter screen (AID 1159529); note: nearly all actives have a fitted effect of over 50% in size
# Conditions: RXR-alpha-bla HEK293T viability, CellTiter-Glo, 16 h; series mostly up to 76.8 µM
# From the text: National Center for Advancing Translational Sciences [NCATS]
# NIH Chemical Genomics Center [NCGC]
# U.S. Environmental Protection Agency [EPA]
# National Institutes of Environmental Health Sciences [NIEHS]
# National Toxicology Program [NTP]
# U.S. Food and Drug Administration [FDA]
# The Retinoid X receptor (RXR), a nuclear hormone receptor expressed in liver, spleen, placenta, epidermis, central nervous system. These receptors are able to form homo and heterodimers with other nuclear receptors and due to this heterodimerizing ability, RXR functions as master regulators producing diverse physiological effects. Three subtypes of RXR exist; alpha, beta and gamma. Retinoid X receptor alpha (RXR-alpha) has potential roles in metabolic signaling pathways, skin alopecia, dermal cysts, cardiac development, insulin sensitization etc. Therefore screening environmental chemicals on RXR-alpha signaling can be used for the studies focused on such therapeutic applications. For quantification of RXR-alpha ligands signaling, GeneBLAzer RXR alpha-UAS-bla HEK 293T (Life Technologies, Carlsbad, CA) cells containing a beta-lactamase reporter-gene under control of Retinoid X receptor-alpha response element were used to screen Tox21 10K library. The cytotoxicity of the Tox21 compound library against the RXR-alpha HEK 293T cell line was tested in parallel by measuring cell viability using CellTiter-Glo assay (Promega Corporation, Madison, WI) in the same wells.
# Tox21 Assay Protocol Summary:
# RXR-alpha HEK 293T cells were dispensed at 2,000 cells/6 uL of assay medium containing 2% charcoal-stripped FBS using a Multidrop Combi (ThermoFisher Scientific, Waltham, MA) dispenser. The assay was performed in black wall/clear-bottom 1536-well plates (Greiner Bio-One North America Inc. Monroe, NC). Tetraoctyl ammonium bromide was used as a positive control in the cytotoxicity screen. After the assay plates were incubated at 37 C and 5% CO2 for 5 hr, 23 nL of compounds dissolved in DMSO, positive control or DMSO only were transferred to the assay plate by a Pintool station (Kalypsys, San Diego, CA). The assay plates were incubated at 37 C and 5% CO2 for 16 hr. One uL of LiveBLAzer B/G FRET substrate (Life Technologies) was added using a Flying Reagent Dispenser (FRD) (Aurora Discovery, San Diego, CA) and the plates were incubated at room temperature for 2 hr. Fluorescence intensity (405 nm excitation, 460/530 nm emission) was measured using an Envision plate reader (PerkinElmer, Shelton, CT). For cytotoxicity, 4 uL/well of CellTiter-Glo reagent was added into the assay plates using an FRD. After 30 min incubation at room temperature, the luminescence intensity was measured using a ViewLux plate reader (PerkinElmer).
# Potency is the fitted concentration of half-maximal effect.
Structure (SMILES),Potency,"activity change, negative = cytotoxicity"
C=CCc1cc(S(=O)(=O)c2ccc(O)c(CC=C)c2)ccc1O,inactive,–
C=C(C)CCO,inactive,–
CCCCCN=C(N)N/N=C/c1c[nH]c2ccc(OC)cc12,7.56 µM (active),–
CCNc1nc(NC(C)(C)C)nc(OC)n1,inactive,–
C=CC(=O)OCCOC1C2CCC1C1CC=CC12 (stereo not given),–,-24% [at 15.8 µM]
CCOC(=O)[C@H](O)[C@@H](O)C(=O)OCC,inactive,–
CCCCC/C=C\C=C\C(=O)OCC,45.5 µM (active),–
SC1CCCCC1,inactive,–
Cc1ccc(C2OC[C@@H]3OC(c4ccc(C)cc4)O[C@H]([C@H](O)CO)[C@@H]3O2)cc1 (stereo not given in full),inactive,–
CN1CCN(C)CC1,inactive,–
CC1(C)[C@H]2CC[C@]1(C)C(=O)C2,inactive,–
Clc1nc(C(Cl)(Cl)Cl)c(Cl)c(Cl)c1Cl,43.6 µM (active),–
CCCCCCCCCCCCN1CCCC1=O,54.9 µM (active),–
CC(C)=NNC(N)=S,inactive,–
Cc1ccc2nc(-c3ccc(N)cc3)sc2c1S(=O)(=O)O,inactive,–
C=CC(=O)O[C@H]1C[C@@H]2CC[C@@]1(C)C2(C)C,inactive,–
C1CCSC1,inactive,–
CC(C=O)c1ccccc1 (stereo not given),inactive,–
CC(=O)CC(N)=O,inactive,–
CC(C)C(=O)C(C)C,inactive,–

Structure (SMILES),Potency,"activity change, negative = cytotoxicity"
C/C=C/C(=O)OCC(C)C,inactive,–
Cc1cc(Br)ccc1NC(=O)CCl,21.9 µM (active),–
O=C(O)CN(CCCN(CC(=O)O)CC(=O)O)CC(=O)O,–,-1.37% [at 15.8 µM]
C=CC(=O)OCC(Br)CBr (stereo not given),inactive,–
Oc1ccc(C2(c3ccc(O)c(C4CCCCC4)c3)CCCCC2)cc1C1CCCCC1,19.5 µM (active),–
Cn1c(=O)[nH]c2ncn(C)c2c1=O,inactive,–
S=C1NC=NC2N=CNC12 (stereo not given),6.92 µM (active),–
Cn1ccnc1,inactive,–
CN[C@H]1CC[C@@H](c2ccc(Cl)c(Cl)c2)c2ccc(S(N)(=O)=O)cc21,27.5 µM (active),–
CCOc1nc(F)cc2nc(S(=O)(=O)Nc3c(Cl)cccc3C(=O)OC)nn12,inactive,–
[Cl][Dy]([Cl])[Cl],inactive,–
C/C=C/C(=O)C1=C(C)C=CCC1(C)C,inactive,–
O=[N+]([O-])c1ccc(CO)cc1,inactive,–
CC(O)(c1ccc(Cl)cc1)c1ccc(Cl)cc1,38.9 µM (active),–
O=C1OCc2ccccc21,inactive,–
CN1CCN(c2ccccc2/C=C2\SCCN(c3ccc(Cl)c(Cl)c3)C2=O)CC1,24.5 µM (active),–
CCOC=C(C(=O)OCC)C(=O)OCC,inactive,–
c1ccc(-c2ccccc2-c2ccccc2)cc1,43.6 µM (active),–
O=C(Nc1ccc([N+](=O)[O-])cc1)Nc1ccc([N+](=O)[O-])cc1 (tested in a mixture with another compound),0.848 µM (active),–
Cc1cccc(C)c1C,inactive,–
